# Assay results as given in PubChem BioAssay AID1751 (National Center for Advancing Translational Sciences (NCATS), 2009).
# Results filed as inconclusive are left out. Active and inactive are the calls of the source. Calls come from the whole dose curve; as a rule, active = well fitted activation curve with a large enough effect; inconclusive = small, poorly fitted or top-dose-only effect; inactive = no such curve, though single readings can be large or run the other way.
# Biological target: Pyruvate kinase PKM (Homo sapiens) (UniProt P14618)
# Sequence (P14618 whole entry, looked up, canonical isoform): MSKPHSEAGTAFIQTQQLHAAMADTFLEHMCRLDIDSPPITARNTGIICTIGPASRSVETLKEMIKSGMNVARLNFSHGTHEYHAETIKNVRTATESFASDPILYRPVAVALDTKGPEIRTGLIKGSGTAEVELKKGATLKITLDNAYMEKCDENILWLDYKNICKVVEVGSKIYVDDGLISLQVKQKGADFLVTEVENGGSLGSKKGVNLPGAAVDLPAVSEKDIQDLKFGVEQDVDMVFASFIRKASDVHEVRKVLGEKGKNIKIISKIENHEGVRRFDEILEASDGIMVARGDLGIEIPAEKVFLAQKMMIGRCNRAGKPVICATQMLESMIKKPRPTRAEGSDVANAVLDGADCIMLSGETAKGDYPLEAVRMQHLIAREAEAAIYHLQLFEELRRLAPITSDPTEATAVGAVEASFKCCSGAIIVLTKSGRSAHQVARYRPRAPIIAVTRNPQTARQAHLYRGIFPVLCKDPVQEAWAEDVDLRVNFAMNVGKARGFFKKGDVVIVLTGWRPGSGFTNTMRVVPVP
# Assay: Confirmation Concentration-Response Assay for Activators of Human Muscle isoform 2 Pyruvate Kinase
# Conditions: purified hPK-M2, Kinase-Glo ATP luminescence, 1 h; series mostly up to 57.5 µM; activation (negative = inhibition): at the top concentration
# Excerpt: NIH Chemical Genomics Center [NCGC] Matthew G. Vander Heiden, M.D., Ph.D. [Harvard Medical School, 77 Avenue Louis Pasteur, Boston, MA 02115] MLPCN Grant: 1 R03 MH085679-01 NCGC Assay Overview: Human pyruvate kinase muscle 2 (hPK-M2) enzyme was supplied as a highly purified (>95% pure) preparation from Harvard Medical School and assayed for its ability to generate ATP from ADP using phosphoenolpyruvate (PEP) as a substrate. ATP generation was detected in a coupled reaction by luciferase-mediated luminescence, an ATP-dependent process. Pyruvate kinase substrates, PEP and ADP, were present in the assay at Km and approximately 10-fold below Km respectively. The enzyme was assayed at an intermediate level of activity to screen for both inhibitors and activators.
# NCGC Assay Protocol Summary: Three uL of substrate mix (at r.t.) in assay buffer (50 mM Imidazole pH7.2, 50 mM KCl, 7 mM MgCl2, 0.01% Tween 20, 0.05% BSA) was dispensed into white solid bottom 1,536 well microtiter plates so that the final concentrations of substrates in the assay were 0.1 mM ADP and 0.5 mM PEP. 23 nL of compound were delivered by a pin tool and 1 uL of enzyme mix (final concentration of 0.1 nM) in assay buffer (4 degree Celsius) was added. Plates were incubated at room temperature for 1 hour. Two uL of detection mix (Kinase-Glo, Promega; at 4 degree Celsius protected from light) was added and luminescence read by a ViewLux (Perkin Elmer) at 1 second exposure/plate. Data were normalized to the uninhibited (column 3) and AC100 inhibition (no enzyme in column 2). To monitor activation, the first column contained a titration of the activator, NCGC00031955-03 (16-point 1:2 dilutions in duplicate starting at 57 uM) and the first 16 rows of column 4 contained 57 uM of NCGC00031955-03.
SMILES,Potency,activation (negative = inhibition)
COc1cc(F)c(S(=O)(=O)N2CCN(S(=O)(=O)c3ccc4c(c3)OCCO4)CC2)c(F)c1,17.9 nM (active),
CC(O)c1cc2c(s1)c1cnn(Cc3ccccc3F)c(=O)c1n2C (stereo not drawn),113 nM (active),
Cn1c2ccsc2c2ncn(Cc3ccccc3F)c(=O)c21,17900 nM (active),
CSc1cc2c(s1)c1cnn(Cc3ccccc3F)c(=O)c1n2C,14.2 nM (active),
COc1ccc(S(=O)(=O)N2CCN(S(=O)(=O)c3ccc(OC)cc3)CC2)cc1,142 nM (active),
Cc1cc2c(s1)c1c(C)nn(Cc3ccccc3F)c(=O)c1n2C,20100 nM (active),
CCCc1noc(-c2ccc(-c3ccccc3)cc2)n1,,-42.9% (inactive)
Cc1cc2c(s1)c1cnn(Cc3ccc(C(C)C)cc3)c(=O)c1n2C,63.5 nM (active),
Cc1cc2c(s1)c1cnn(Cc3ccccc3F)c(=O)c1n2C(C)C,,11.2% (inactive)
C[C@@H]1CN(S(=O)(=O)c2c(F)cccc2F)CCN1S(=O)(=O)c1ccc2c(c1)OCCO2,1790 nM (active),
Cc1cc2c(s1)c1cnn(Cc3cccc(Cl)c3)c(=O)c1n2C,101 nM (active),
CN1CCOc2ccc(S(=O)(=O)N3CCN(S(=O)(=O)c4c(F)cccc4F)CC3)cc21,2010 nM (active),
O=S(=O)(NC1CCN(S(=O)(=O)c2ccc3c(c2)OCCO3)CC1)c1c(F)cccc1F,2530 nM (active),
Cc1ccc(Cn2ncc3c4sc(C)cc4n(C)c3c2=O)cc1,225 nM (active),
O=S(=O)(c1c(F)cccc1F)N1CCN(S(=O)(=O)c2c(F)cccc2F)CC1,50.5 nM (active),
Cc1cc2c(s1)c1cnn(Cc3cccc(F)c3)c(=O)c1n2C,101 nM (active),
O=C(/C=C/c1cccc(Cl)c1)c1nc2ccccc2[nH]1,,-37.2% (inactive)

SMILES,Potency,activation (negative = inhibition)
C[C@H]1CN(S(=O)(=O)c2ccc3c(c2)OCCO3)CCN1S(=O)(=O)c1c(F)cccc1F,8970 nM (active),
O=S(=O)(c1ccccc1)N1CCN(S(=O)(=O)c2ccc3c(c2)OCCO3)CC1,160 nM (active),
CC(C)N1C(=S)SC(C)(C)C1NO (stereo not drawn),,-4.61% (inactive)
O=S(=O)(c1ccc2c(c1)OCCO2)N1CCCN(S(=O)(=O)c2c(F)cccc2F)CC1,566 nM (active),
O=S(=O)(NC1CCN(S(=O)(=O)c2c(F)cccc2F)C1)c1ccc2c(c1)OCCO2 (stereo not drawn),11300 nM (active),
COc1ccc(S(=O)(=O)N2CCN(S(=O)(=O)c3ccc4c(c3)OCCO4)CC2)cc1,80 nM (active),
Cc1cc2c(s1)c1cnn(Cc3ccc(F)cc3F)c(=O)c1n2C,25.3 nM (active),
O=S(=O)(c1ccc(F)cc1)N1CCN(S(=O)(=O)c2ccc3c(c2)OCCO3)CC1,56.6 nM (active),
COc1ccc(Cn2ncc3c4sc(C)cc4n(C)c3c2=O)cc1F,127 nM (active),
N#Cc1cc(-c2ccccc2)cnc1Sc1ccccc1,,-17.8% (inactive)
CCCc1cc(F)c(S(=O)(=O)N2CCN(S(=O)(=O)c3ccc4c(c3)OCCO4)CC2)cc1F,800 nM (active),
O=S(=O)(c1ccc(Cl)cc1)N1CCN(S(=O)(=O)c2ccc3c(c2)OCCO3)CC1,56.6 nM (active),
O=S(=O)(NCCCNS(=O)(=O)c1c(F)cccc1F)c1ccc2c(c1)OCCO2,2840 nM (active),
COc1ccc(S(=O)(=O)N2CCN(S(=O)(=O)c3c(F)cccc3F)CC2)cc1,56.6 nM (active),
C[C@@H]1CN(S(=O)(=O)c2ccc3c(c2)OCCO3)CCN1S(=O)(=O)c1c(F)cccc1F,2530 nM (active),
Cc1cc2c(s1)c1cnn(Cc3cc(C(F)(F)F)cc(Cl)c3F)c(=O)c1n2C,20.1 nM (active),
